# Source: PubChem (several laboratories)
# SENP6 block = blocks the human protease SENP6; Q9GZR1; Recombinant SENP6 catalytic domain, aminoluciferin luminescence; inhibition, % at 10 µM; 330,000 tested, 1.8% active;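 active = inhibition above about 50% at the single tested dose, limit read from the data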;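 also: plate controls were DMSO wells with enzyme for no effect and DMSO wells lacking enzyme for full effect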
# Target sequence (Q9GZR1 628-1112 limits assumed): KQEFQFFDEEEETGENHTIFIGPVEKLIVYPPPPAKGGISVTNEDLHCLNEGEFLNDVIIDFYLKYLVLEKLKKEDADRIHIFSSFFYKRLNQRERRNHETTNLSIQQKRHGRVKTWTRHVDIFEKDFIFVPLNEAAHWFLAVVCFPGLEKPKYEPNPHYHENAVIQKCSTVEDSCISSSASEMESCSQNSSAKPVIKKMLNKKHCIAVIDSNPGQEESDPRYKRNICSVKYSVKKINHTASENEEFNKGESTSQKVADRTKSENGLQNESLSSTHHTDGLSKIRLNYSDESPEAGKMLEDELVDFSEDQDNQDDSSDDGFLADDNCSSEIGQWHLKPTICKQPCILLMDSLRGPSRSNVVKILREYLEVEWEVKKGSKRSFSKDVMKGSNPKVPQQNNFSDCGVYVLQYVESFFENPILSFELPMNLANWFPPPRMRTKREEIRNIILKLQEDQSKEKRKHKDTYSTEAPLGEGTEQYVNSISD
# SENP8 block-1 = SENP8 protease inhibition. Q96LD8. purified SENP8, Z-RLRGG-aminoluciferin cleavage, luminescence. inhibition, % at 10 µM. 330,000 tested, 1.2% active. AID 2540; in the data active = inhibition above about 50%
# SENP7 block = SENP7 protease inhibition | recombinant SENP7, Z-RLRGG-aminoluciferin luminescence, 40 min | inhibition, % at 5 µM | 330,000 tested, 1.5% active | AID 434973;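 active = inhibition above about 50% at the single test dose, limit read from the data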;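 also: plate controls were DMSO with enzyme for no effect and no enzyme buffer wells for full effect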
# Platelet DG rel = platelet dense granule release activity; inhibition, %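 (compounds screened at 7.5 µM in platelet-rich plasma)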; human platelet-rich plasma, SFLLRN dense granule ATP release, luminescence; 300,000 tested, 0.22% active; AID 1663;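 active = mean replicate score, as percent of positive control, at or above 50; inconclusive = mean below 50 but at least one replicate at or above 50; inactive = mean and every replicate below 50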
# SENP8 block-2 = inhibitors of human SENP8 protease | 360,000 tested, 0.64% active | recombinant SENP8, Nedd8 substrate fluorescence | inhibition, % at 20 µM | AID 602440 | Q96LD8; in the data active = inhibition mostly above about 40%, no sharp cut-off; inactive = mostly below about 27%
# SENP8 confirm = human SENP8 inhibition, confirmed | shares compounds with SENP7 block | Recombinant SENP8, Z-RLRGG-aminoluciferin luminescence, 60 min | inhibition, % at 12.5 µM | 6,200 tested, 40% active | AID 488912;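 active = mean inhibition across replicates above about 50%, limit read from the data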
# SENP6 confirm = confirmation of human SENP6 protease inhibitors; shares compounds with SENP7 block; recombinant SENP6, Z-RLRGG-aminoluciferin luminescence; inhibition, % at 12.5 µM; 6,200 tested, 58% active; AID 488915
# SENP7 conf = confirmation of human SENP7 protease inhibitors; shares compounds with SENP7 block; recombinant SENP7, Z-RLRGG-aminoluciferin luminescence, 40 min; inhibition, % at 12.5 µM; 6,200 tested, 69% active; AID 488917
# Casp3 select = selectivity test for SENP inhibitors: human caspase-3 inhibition. shares compounds with SENP7 block. purified caspase-3, Z-DEVD-aminoluciferin luminescence, 60 min. inhibition, % at 12.5 µM. 6,200 tested, 60% active. AID 488918;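 active = mean inhibition above about 50%, limit read from the data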;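 also: plate controls were enzyme with DMSO for no effect and wells without caspase-3 for full effect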
# SENP luc ctr = counter-screen for SENP inhibitors: luminescence interference; shares compounds with SENP7 block; inhibition, % at 12.5 µM; Pre-incubated SENP8/Z-RLRGG-aminoluciferin, luciferase luminescence interference; 6,200 tested, 39% active;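 active = mean inhibition above about 50% when retested at one dose, limit read from the data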;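 also: plate controls were DMSO wells with completed reaction for no effect and substrate without enzyme for full effect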
# Starred values were filed as active, the others as inactive; ? = inconclusive; · = no result shown. Shown are actives, neighbours in structure and some others; about 2.4% of the full set was active somewhere.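 The calls were made as follows, unless noted: active = mean inhibition above about 50% in the one-dose retest (limit read from the data); inactive = the rest.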
SMILES,SENP6 block,SENP8 block-1,SENP7 block,Platelet DG rel,SENP8 block-2,SENP8 confirm,SENP6 confirm,SENP7 conf,Casp3 select,SENP luc ctr
Cc1ccc(NC(=O)c2cc3ccccc3oc2=O)cc1S(=O)(=O)N(C)C,36,25,73*,8,9,22,25,17,39,7
O=C(Nc1ccc2ccccc2n1)C1CCCCC1,60*,48,74*,0,14,61*,58*,88*,74*,68*
Brc1ccccc1-c1nc(-c2ccccc2)no1,97*,95*,98*,16,·,13,99*,103*,94*,91*
CCOC(=O)c1ccc(N/C=C/C(=O)c2ccccc2)cc1,93*,84*,95*,24,-469,13,57*,24,67*,9
CCN1/C(=C2\C(=O)N(C)C(=S)N2C)C=Cc2cc(C)ccc21,1,3,3,8,-29,·,·,·,·,·
CN(C1=C(NC(=O)c2ccccc2)C(=O)c2ccccc2C1=O)C1CCS(=O)(=O)C1 (centres undefined),95*,60*,53*,-7,64*,70*,87*,57*,75*,0
COc1ccc([N+](=O)[O-])cc1NC(=S)Nc1ccccc1,-1,6,-1,4,26,·,·,·,·,·
O=C(CSc1nnc(-c2ccncc2)n1Cc1ccco1)Nc1ccccc1Cl,11,-5,3,-4,18,·,·,·,·,·
CC(=O)Nc1ccc(NC(=O)[C@@H](NC(=O)N2C[C@H]3C[C@@H](C2)c2cccc(=O)n2C3)C(C)C)cc1,-2,-3,-4,-3,26,·,·,·,·,·
Cc1nn(-c2ccccc2Cl)c(Cl)c1/C=N/Nc1nc2ccccc2s1,34,5,81*,17,-45,-9,-4,-7,-4,6
CC1CCN(C2=C(NS(=O)(=O)c3ccc(Br)cc3)C(=O)c3ccccc3C2=O)CC1,55*,29,27,-2,26,9,14,-2,15,0
O=c1c2cc(F)ccc2sn1-c1ccc(F)cc1,93*,88*,44,·,7,92*,93*,100*,92*,86*
O=C(NC1CCN(C(=S)NCc2ccco2)CC1)c1cccc(F)c1,-22,-1,6,-1,7,·,·,·,·,·
COc1ccccc1/C=C/C(=O)OCCN1C(=O)c2ccccc2C1=O,7,-2,-5,·,-33,·,·,·,·,·
CCOC(=O)c1ccc(S(=O)(=O)NNc2ccc(C(F)(F)F)cn2)cc1,-24,-16,-1,·,-5,·,·,·,·,·
Cc1nc(C)c(C(=O)Nc2ccc(Oc3ccccc3)cc2)o1,-11,12,5,3,6,·,·,·,·,·
COc1ccc(-c2ccc3c(c2)C2CC3CCN2Cc2ccc(OC(F)(F)F)cc2)cc1 (centres undefined),·,·,·,·,11,·,·,·,·,·
CCOC(=O)N1CCC(Nc2c(N3CCN(c4cc(Cl)ccc4C)CC3)c(=O)c2=O)CC1,-4,-9,7,16,11,·,·,·,·,·
COc1ccc2nc(NC(=O)c3cccs3)sc2c1,96*,94*,97*,32,12,2,4,-3,10,17
O=C(Oc1cccc(-c2cnc3ccccc3n2)c1)c1ccco1,60*,59*,52*,-1,-17,18,45,76*,61*,13
COc1ccc2cc(C(c3nnnn3C3CCCC3)N3CCc4ccccc4C3)c(=O)[nH]c2c1 (centres undefined),13,66*,74*,9,-275,5,9,2,-3,-4
COc1ccc(C(=O)Nc2ccc3ccccc3n2)c(OC)c1OC,82*,66*,86*,2,-37,58*,46,57*,45,5
Cc1ccc(NC2Sc3ccccc3NC2=O)cc1 (centres undefined),77*,53*,30,-5,9,53*,41,68*,57*,55*
Cc1cc(C(=O)COc2ccc(F)cc2Br)c(C)n1C1CC1,-20,-1,-3,·,5,·,·,·,·,·
Cc1ccccc1OCc1nc2ccccc2n1C,-5,79*,72*,-2,10,45,80*,96*,86*,82*
SMILES,SENP6 block,SENP8 block-1,SENP7 block,Platelet DG rel,SENP8 block-2,SENP8 confirm,SENP6 confirm,SENP7 conf,Casp3 select,SENP luc ctr
COc1ccc(NC(=O)c2ccc(N3CCCC3=O)cc2)cc1Cl,24,-8,54*,·,5,-6,-1,4,6,0
Cc1ccccc1/C(N)=N/OC(=O)/C=C/c1ccccc1,67*,37,60*,-4,14,51*,52*,83*,71*,64*
CC(=O)Oc1ccc(-c2csc(Nc3ccccn3)n2)cc1,·,·,·,·,0,·,·,·,·,·
O=C(Nc1ccc(S(=O)(=O)N2CCOCC2)cc1)c1ccc([N+](=O)[O-])cc1Cl,-6,0,-1,0,12,·,·,·,·,·
O=c1[nH]c(/C=C/c2cccc3ccccc23)nc2ccccc12,-8,-11,-2,4,-432,·,·,·,·,·
CS(=O)(=O)N1CCC(C(=O)N2CCN(C(c3ccccc3)c3ccccc3)CC2)CC1,5,-5,4,6,27,·,·,·,·,·
COc1ccc(CNC(=O)c2csc3c2CCCC3)cc1,-17,-6,-2,·,11,·,·,·,·,·
Cc1ccc(S(=O)(=O)NCc2cn3c(C)csc3n2)cc1,-14,2,3,-3,27,·,·,·,·,·
O=C(NC1CCCCC1)c1cc(-c2ccccc2O)on1,-26,-26,11,1,-9,·,·,·,·,·
COc1ccc(S(=O)(=O)N2CCCCCC2)cc1C(=O)OCc1cccc(OC)c1OC,2,10,-3,-9,10,·,·,·,·,·
CC1CCN(c2ccc(C(=O)Nc3ccc4c(c3)OCO4)cc2[N+](=O)[O-])CC1,1,5,2,9,33,·,·,·,·,·
Oc1ccccc1-c1csc(-c2ccccc2)n1,76*,71*,83*,2,8,-25,74*,92*,44,38
CCc1ccc(NC(=O)Nc2ccon2)cc1,23,19,52*,9,21,42,35,70*,52*,44
CCN(CC)S(=O)(=O)c1ccc(C)c(NC(=O)/C=C/c2cccs2)c1,-15,-14,-2,7,23,·,·,·,·,·
O=C(Nc1ccc(Cl)cc1Cl)c1ccc2c(c1)OCCO2,93*,90*,92*,·,8,66*,84*,95*,88*,47
O=c1[nH]c(N2CCOCC2)cc2ccccc12,91*,87*,96*,-2,-498,46,76*,61*,37,7
CSc1ccc(/C=C2\C(=N)N3N=C(CC(=O)N4CCCCC4)SC3=NC2=O)cc1,-14,-4,-8,2,-34,·,·,·,·,·
Cc1ccc(S(=O)(=O)N(CC(=O)NCc2ccc(F)cc2)C(=O)N2CCN(C)CC2)cc1,4,7,-1,·,17,·,·,·,·,·
